Source: PubChem BioAssay AID1779 (Sanford-Burnham Center for Chemical Genomics, 2009)
In all, about 290,000 compounds went through this assay and about 160 (0.055%) were called active. For the sample, actives were picked, then their nearest neighbours and some compounds at random. Unmarked numbers belong to inactive results. Cut-off read from the data, not from the text of the source: active = inhibition above about 50%; inactive = the rest.

target: Tyrosine-protein phosphatase non-receptor type 22 (Homo sapiens) (UniProt Q9Y2R2); assay: PTPN22 lymphoid phosphatase activity blockers – biochemical, fluorescence intensity, uHTS (AID 1779); conditions: recombinant LYP phosphatase, at 11.5 µM, active compounds read high;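 note: plate controls were vehicle with enzyme for no effect and no enzyme for full effect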
Sequence (Q9Y2R2 whole entry, looked up): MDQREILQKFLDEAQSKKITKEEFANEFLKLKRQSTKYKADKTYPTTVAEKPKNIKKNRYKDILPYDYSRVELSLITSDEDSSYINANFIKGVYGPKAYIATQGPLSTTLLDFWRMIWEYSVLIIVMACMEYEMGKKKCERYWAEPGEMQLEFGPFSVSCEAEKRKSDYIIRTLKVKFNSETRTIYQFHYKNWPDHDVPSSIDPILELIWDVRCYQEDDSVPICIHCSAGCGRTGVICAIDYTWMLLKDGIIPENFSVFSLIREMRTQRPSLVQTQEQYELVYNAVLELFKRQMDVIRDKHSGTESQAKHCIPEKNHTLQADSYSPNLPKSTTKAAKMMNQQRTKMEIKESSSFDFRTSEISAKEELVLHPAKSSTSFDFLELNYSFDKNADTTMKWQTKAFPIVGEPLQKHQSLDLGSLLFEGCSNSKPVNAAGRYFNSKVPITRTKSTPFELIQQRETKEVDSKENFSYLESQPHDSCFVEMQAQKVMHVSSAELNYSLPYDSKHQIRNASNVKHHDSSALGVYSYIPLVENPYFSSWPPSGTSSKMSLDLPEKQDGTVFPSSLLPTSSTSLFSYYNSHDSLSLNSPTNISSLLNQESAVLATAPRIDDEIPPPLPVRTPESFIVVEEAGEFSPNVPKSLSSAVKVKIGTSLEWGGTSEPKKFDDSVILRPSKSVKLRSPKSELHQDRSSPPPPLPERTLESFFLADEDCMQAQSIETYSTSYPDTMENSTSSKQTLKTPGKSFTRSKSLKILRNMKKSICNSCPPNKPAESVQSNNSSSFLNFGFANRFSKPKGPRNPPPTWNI

Structure (SMILES)	inhibition
CN(C)CCCN1C(=O)CSC1c1ccccc1 (stereo not given)	-5.4%
COc1cc2c(C#N)c(N3CCCC3)nc(N)c2c(N)n1	-2.4%
Cn1cc(Cl)c(C(=O)Nc2cnn(Cc3ccc(F)cc3)c2)n1	-1.2%
COc1ccccc1CC(NC(C)=O)C(=O)NC1CCN(C(=O)Nc2ccc(F)cc2)CC1 (stereo not given)	-8%
O=C(O)CC/C(=N/NC(=O)c1cn(-c2ccccc2)nc1-c1ccccc1)C(=O)O	-3.5%
CC(=O)c1ccc2c(c1)C1C=CCC1C(C(=O)O)N2 (stereo not given)	3.3%
COc1ccc(C2C(C#N)=C(N)Oc3cc(C)n(CCN4CCOCC4)c(=O)c32)cc1OC (stereo not given)	-4.7%
Cc1ccc(N2CCN(CCCN3C(=O)C4CCCN4C3=O)CC2)cc1 (stereo not given)	1.4%
N/C(=N\N=C\c1ccc2c(c1)OCO2)SC1CC(=O)N(c2ccc(C(=O)O)cc2)C1=O (stereo not given)	70% (active)
C=CCOc1ccc2cccc(/C=N/NC(=O)c3cc4cc([N+](=O)[O-])ccc4s3)c2c1	-4.5%
COc1ccccc1CNC(=O)CCC(=O)N1CCOc2ccc(C)cc21	-4.7%
Cc1c(C(=O)O)sc2nc(/C=C/c3cccc(O)c3)[nH]c(=O)c12	-5.3%
Cc1cccc(OCC(=O)Nc2nnn(C)n2)c1C	-6.4%
CCC(=O)NCCc1cc2ccc(C)c(C)c2[nH]c1=O	1.7%
Cc1ccc(CNS(=O)(=O)c2ccc(C(C)(C)C)cc2)n1C	-5.6%
CCOC(=O)c1sc2nc3c(SCCC#N)cc(C(=O)c4cc(F)ccc4O)cn3c(=O)c2c1C	1.4%
CC(=O)c1ccc(N2C(=O)[C@@H]3C(CCC(N)=O)NC4(C(=O)Nc5c4ccc(Cl)c5C)[C@@H]3C2=O)cc1 (stereo not given in full)	-3.9%
Cc1ccc(OCc2cc(C(=O)NC3CCOC3)no2)cc1C (stereo not given)	-2.1%
COc1cc(/C=C(\C#N)C(=O)Nc2cccc(C(=O)O)c2)ccc1OCc1ccc(Cl)cc1	15%
COc1ccc(C(=O)Nc2nc(N3C(=O)c4ccccc4C3=O)n(-c3ccccc3)n2)cc1	-1.2%
CC(OC(=O)c1ccc(NS(=O)(=O)c2ccc3[nH]c(=O)[nH]c3c2)cc1)C(N)=O (stereo not given)	-4.3%
c1coc(C2Nc3cccc4cccc(c34)N2)c1	18.4%
COc1ccc(-c2nnn(CC(=O)N(CCCO)C(C(=O)NC3CCCC3)c3ccncc3)n2)cc1 (stereo not given)	-4.7%
CCC(C)NCCOCCOc1ccc(Cl)c2ccccc12 (stereo not given)	1.1%

Structure (SMILES)	inhibition
Cc1nn(C(C)C(=O)NCCCN2CCCCCC2)c(=O)c2c1sc1ccccc12 (stereo not given)	-12.7%
Cc1ccc(OCC(O)CNS(=O)(=O)c2ccccc2C(=O)O)cc1 (stereo not given)	-4.9%
COc1cc(/C=C2/NC(=O)NC2=O)cc(Br)c1OCc1ccc(C(=O)O)cc1	26.8%
O=C(c1cc2cc(Cl)ccc2[nH]1)N1CCN(C(=O)c2ccco2)CC1	-9.3%
Cn1c(N)c(C(=O)COC(=O)CCc2ccccc2)c(=O)n(C)c1=O	-4.8%
Cc1ccc(NC(=O)C2CCCN2C(=O)NC2CCCCC2)cc1C (stereo not given)	-7%
Cc1ccccc1OCC(=O)N/N=C/c1ccco1	-3.4%
O=C(CCCCn1c(=O)c2ccccc2n(Cc2ccccc2)c1=O)NC1CCN(Cc2ccccc2)CC1	-1.4%
CCN(CC)CCN(Cc1cc2cc3c(cc2[nH]c1=O)OCCO3)C(=S)NCCCOC	-16.1%
COc1ccc(OCC(=O)Nc2ccccc2OC(F)F)cc1	-1.4%
CCc1nnc(NS(=O)(=O)c2ccc(NC(=O)c3cc4ccccc4oc3=O)cc2)s1	1.9%
COc1ccc(OC(C)C(=O)N2CCOCC2)cc1 (stereo not given)	-9.8%
COc1ccc(CNC(=O)c2cc(-c3cc(C)cc(C)c3O)n[nH]2)cc1	4%
COc1cc2c(cc1OC)C(C(=O)N1CCCCC1)C(c1ccccc1F)N(C)C2=O (stereo not given)	64.6% (active)
CC(C)(C)S(=O)(=O)c1cnc(N2CCCCC2)nc1N	-1.3%
CCc1ccc(OCc2nnc(SCC(=O)NC3CCCCC3)o2)cc1	-6.8%
COCC(=O)N(Cc1cc2ccc(C)cc2[nH]c1=O)c1cccc(C)c1	-1%
O=C(O)C1Nc2c(O)cccc2C2C=CCC12 (stereo not given)	52% (active)
O=C(c1ccco1)N1CCN(C(=O)C2CC(=O)N(c3ccc(Cl)cc3)C2)CC1 (stereo not given)	-14.5%
COc1cccc(OC)c1C(=O)Nc1cccc(-c2ccc3nncn3n2)c1	-6.9%
COc1ccc(-c2sc3ccccc3c2C#CC2(O)CCCCC2)cc1	-5%
CCOC(=O)CC1(NC(=O)c2cc(COc3cccc(OC)c3)on2)CCCCC1	4.4%
COC(=O)c1[nH]c2ccccc2c1NC(=O)c1ccccc1F	-5.7%
Cc1cccc(NC(=S)N=Nc2c(O)n(CN3CCOCC3)c3ccccc23)c1C	-4.1%

Structure (SMILES)	inhibition
O=C(CNC(=O)c1ccc(Cl)cc1)NCC(F)(F)F	68.8% (active)
Nc1nonc1-n1nnc(C(=O)N/N=C/c2ccoc2)c1CSc1ccc(Cl)cc1	-6.9%
CCC1CCCCN1CCCNC(=O)c1ccc(CS(=O)(=O)Cc2ccccc2F)o1 (stereo not given)	56.2% (active)
CN(CC(=O)Nc1ccc(F)cc1)C(=O)CSc1nc2ncc(Cl)cc2[nH]1	-4.4%
Cc1ccc([C@@H]2[C@@H]3C(=O)N(C)C(=O)[C@@H]3[C@]3(C)C(=O)N(CCO)CC(=O)N23)o1	-10.2%
Nc1ccc2nc3c(=O)[nH]c(=S)[nH]c3nc2c1	58.3% (active)
O=C(NCc1ccccc1)c1cncc(Br)c1	67.8% (active)
CC(C)N(C(=O)CSc1nc2ccccc2n1Cc1ccccc1F)C(C)C	5.2%
CCOc1c(O)ccc(C2NC(=O)N(C)C(C)=C2C(=O)OC)c1[N+](=O)[O-] (stereo not given)	4%
CCCC(=O)Nc1ccc(Cl)c(NC(=O)CC)c1	-12.2%
COc1ccc2c(OC)cc(=O)n(C)c2c1	59.6% (active)
COc1ccc2cc(C(C)c3nc4ccccc4c(=O)n3N)ccc2c1 (stereo not given)	4.5%
COc1ccc(CCNC(=O)CCC(=O)N2CCN(S(=O)(=O)c3ccccc3)CC2)cc1OC	-4.5%
CCOC(=O)c1ccc(-c2ccc3c(=O)c4ccccc4n(C)c3c2)cc1F	-15.2%
O=C(COc1ccc(/C=N/NC(=O)c2ccncc2)cc1)Nc1cccc([N+](=O)[O-])c1	-3.3%
Cc1cc(NC(=O)c2cc(-c3ccc(C)s3)nc3ccccc23)no1	-4.3%
CC(=O)N1c2c(cc(Br)cc2S(=O)(=O)N2CCOCC2)CC1C (stereo not given)	51.5% (active)
CCCN1C(=O)C(O)(CC(=O)c2ccc3c(c2)OCCO3)c2ccccc21 (stereo not given)	3.1%
O=C(CN1C(=O)c2ccccc2C1=O)N1CCN=C1c1ccccc1	-8.9%
O=C(NCc1ccccc1)c1ccc2ccccc2n1	-6.3%
CS(=O)(=O)c1ccc(Cl)c(S(=O)(=O)NCc2ccccc2)c1	-8.1%
COc1ccc(Cn2c3nc4ccccc4nc3c3c(=O)n(Cc4ccco4)c(C)nc32)cc1	55.8% (active)
COc1ccc2[nH]c(C)c(CCNC(=S)Nc3cc(C)cc(C)c3)c2c1	2.4%
Cc1nc2c(c(=O)n1Cc1ccccc1Cl)c1nc3ccccc3nc1n2Cc1ccco1	-4.4%

Structure (SMILES)	inhibition
CCOC(=O)C1CCN(S(=O)(=O)c2cc(Cl)c(C)cc2OC)CC1	0%
CCOC(=O)CC1(NC(=O)c2cc(COc3ccc(F)c(F)c3)on2)CCCCC1	-5.7%
O=S(=O)(c1ccc(Br)cc1)c1nc(-c2ccccc2)oc1NCCN1CCOCC1	-4.8%
O=C(CCCN1C(=O)/C(=C/c2cccs2)SC1=S)Nc1cc([N+](=O)[O-])ccc1O	-12.6%
CCCN1C(=O)C2(C(C(=O)c3ccc(C)o3)=C(O)C(=O)N2CCCOC)c2ccccc21 (stereo not given)	3.3%
CCC1=C(OC(=O)N(CC)CC)N2C(=O)OC(=NCC3CC3)[C@]2(C)[C@H]2C1=CC[C@H]1C(=O)NC(=O)[C@H]12	-0.8%
CCOc1ccccc1/C=N/OCC(=O)NCc1ccc(F)cc1	-5.5%
CC(=O)c1ccc2noc(-c3cccc(C)c3)c2c1	8.5%
O=C(Nc1ccccc1C(=O)NCc1ccccc1)c1ccccc1Br	-1.2%
Cc1occc1C(=O)NNS(=O)(=O)c1ccc([N+](=O)[O-])cc1	-10.5%
Cc1cc2nc(Cl)c(Cl)nc2cc1C	-2.6%
COc1cccc(/C=N/NC(=O)c2ccc([N+](=O)[O-])cc2Cl)c1O	9%
Cc1ccc2sc(NNC(=O)c3cc(=O)c4ccccc4o3)nc2c1C	1.8%
CCS(=O)(=O)N1CCN(S(=O)(=O)c2ccc3ccccc3c2)CC1	-9.2%
COc1ccc(COC(=O)Nc2cn(C)nc2C(F)(F)F)cc1	1.1%
CSc1nc(-c2ccc(Cl)cc2)nn1C(=O)c1ccco1	77.2% (active)
COc1cccc(/C=N/NC(=O)c2cc3cc([N+](=O)[O-])ccc3s2)c1O	73.6% (active)
Cc1ccc(NC(=O)c2cccc3ccccc23)cc1	-8.7%
Cn1c(SCC(=O)N2CCN(c3ccccc3)CC2)nnc1-c1cc2ccccc2o1	79.7% (active)
CC1=NN(C(=O)c2ccc(Cn3cc([N+](=O)[O-])cn3)cc2)C(O)(C(F)(F)F)C1 (stereo not given)	-3.4%
Cc1ccc(CNC(=O)CN2CCN(c3ccc(F)cc3)CC2)cc1	1.2%
C=CCc1cccc2cc(C(=O)Nc3ccc(S(=O)(=O)Nc4nnc(CC)s4)cc3)c(=O)oc12	71.3% (active)
S=c1[nH]c(-c2ccc(Cl)cc2)cs1	74.6% (active)
